Assay outcomes from PubChem BioAssay.
GPT2 inhibitor: Primary qHTS assay for inhibitors of Glutamate pyruvate transaminase 2 (GPT2). Alanine aminotransferase 2 (Homo sapiens), Q8TD30. Potency, µM (titrated, usually from 57.7 µM), for inactives: at the top dose activity change, negative = inhibition, hits mostly inhibitors. Recombinant GPT2, coupled pyruvate oxidase/HRP Amplex Red fluorescence. 100,000 tested, 0.25% active; note: % is set by controls: 0 for no effect and ±100 for the full control effect; nearly all actives have a fitted effect of over 60% in size
Target sequence (Q8TD30 whole entry, looked up): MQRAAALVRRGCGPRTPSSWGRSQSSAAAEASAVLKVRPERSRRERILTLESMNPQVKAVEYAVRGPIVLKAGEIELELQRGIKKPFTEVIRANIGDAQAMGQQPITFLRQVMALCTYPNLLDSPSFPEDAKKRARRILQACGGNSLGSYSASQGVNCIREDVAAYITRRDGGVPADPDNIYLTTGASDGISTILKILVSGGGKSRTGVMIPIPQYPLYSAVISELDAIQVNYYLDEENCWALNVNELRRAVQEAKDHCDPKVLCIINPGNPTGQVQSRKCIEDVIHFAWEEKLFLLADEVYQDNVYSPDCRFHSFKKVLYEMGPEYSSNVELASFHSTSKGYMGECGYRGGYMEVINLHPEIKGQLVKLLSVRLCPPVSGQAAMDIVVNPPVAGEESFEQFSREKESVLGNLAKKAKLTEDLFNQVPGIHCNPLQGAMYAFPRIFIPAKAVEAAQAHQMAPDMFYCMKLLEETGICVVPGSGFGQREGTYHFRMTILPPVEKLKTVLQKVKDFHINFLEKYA
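Recombinant GPT2 (10ng/uL) with 250uM a-KG and 2mM L-alanine, 30 min at room temperature, in HEPES pH 7.5 buffer. Pyruvate detected by pyruvate oxidase/HRP/Amplex Red fluorescence after 30 min in the dark; AOA (50uM) as positive control.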
HEK293 tox: Cytotoxic Profiling in HEK 293 Cell Line of Diverse Libraries Using Quantitative High-Throughput Screening; HEK 293 viability, ATP luminescence (CellTiter-Glo), 48-72 h; AID 1345083, 2018; 94,000 tested, 6.6% active; Potency, µM (doses to about 115 µM), inactives show top-dose activity change, negative = cytotoxicity, usual class: inhibitors; note: % is set by controls: 0 for no effect and ±100 for the full control effect; nearly all actives have a fitted effect of over 60% in size
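Luminescence from cellular ATP, measured with CellTiter-Glo, indicates HEK 293 viability. Cells plated at 250 cells/well are treated with compound for 48 or 72 hr at 37 degree Celsius before reagent addition.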
FLuc inh-1: Firefly luciferase inhibition profiling of diverse chemical library using quantitative high-throughput screening; Luciferin 4-monooxygenase (Photinus pyralis), P08659; purified P. pyralis luciferase, luminescence, biochemical; Potency, µM (series often up to 115 µM), most hits filed as inhibitors; 76,000 tested, 2.5% active; AID 1347043, 2019; note: % is set by controls: 0 for no effect and ±100 for the full control effect; nearly all actives have a fitted effect of over 65% in size
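Purified 10nM P. pyralis luciferase with 10uM D-luciferin and 10uM ATP in 50mM Tris acetate pH 7.5, 10mM Mg acetate, 0.01% Tween-20, 0.05% BSA. qHTS titration; luminescence read by CCD imager.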
3T3 cytotox: Cytotoxic Profiling in NIH 3T3 Cell Line of Diverse Libraries Using Quantitative High-Throughput Screening | NIH 3T3 viability, CellTiter-Glo ATP luminescence, 48-72 h | Potency, µM (series often up to 96.7 µM), without a hit: top-dose activity change, negative = cytotoxicity, usual class: inhibitors | 94,000 tested, 4.3% active; note: % is set by controls: 0 for no effect and ±100 for the full control effect; nearly all actives have a fitted effect of over 55% in size
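Luminescent ATP readout (CellTiter-Glo, 10 min RT) after 48 or 72 hr compound exposure of NIH 3T3 cells seeded at 400 cells/well in 1536-well format; quantitative HTS.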
hNpr1 antagonist: Natriuretic polypeptide receptor (hNpr1) antagonism - Primary qHTS. Potency, µM (series often up to 46.3 µM), inactives show top-dose activity change, negative = inhibition, most hits filed as inhibitors. HEK293 hNpr1 GloSensor cGMP, ANP-stimulated luminescence. AID 1347048, 2019. Atrial natriuretic peptide receptor 1 (Homo sapiens), P16066. 76,000 tested, 1.6% active; calls by dose curve; note: % is set by controls: 0 for no effect and ±100 for the full control effect; nearly all actives have a fitted effect of over 60% in size
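HEK293 cells stably expressing human Npr1 and cGMP GloSensor pGS-40F, loaded 2 h with 2% GloSensor reagent, given compound 30 min at room temperature. Luminescence read before and 20 min after 0.1 nM hNppA.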
FLuc SDR no ATP: Firefly luciferase (FLuc-C-HiBiT) SDR gain of signal screen - without ATP; Potency, µM (titrated, usually from 32.7 µM), for inactives: at the highest dose activation (signal gain), usual class: activators; Purified FLuc-C-HiBiT, Nano-Glo HiBiT luminescence, no ATP; 1,300 tested, 7.8% active; AID 1963318, 2024; shares compounds with FLuc inh-1; note: nearly all actives have a fitted effect of over 55% in size
FLuc SDR ATP: Firefly luciferase (FLuc-C-HiBiT) SDR gain of signal screen - plus ATP; Potency, µM (highest dose often 32.7 µM), without a hit: top-dose activation (gain of signal), hits mostly activators; 1,300 tested, 8.7% active; purified FLuc-C-HiBiT + ATP, HiBiT complementation luminescence; shares compounds with FLuc inh-1;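 note: signal reports ligand binding via conformational change of the enzyme rather than luciferase catalysis; % of control where 0% means no effect; nearly all actives have a fitted effect of over 55% in size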
FLuc inh-2: Firefly luciferase (FLuc-C-HiBiT) enzymatic inhibition screen - Functional assay | shares compounds with FLuc inh-1 | purified FLuc-C-HiBiT enzyme, luciferin luminescence | Potency, µM (series often up to 32.7 µM), for inactives: at the top dose activity change, negative = inhibition, actives largely listed as inhibitors | 1,300 tested, 42% active | AID 1963320, 2024; note: % is set by controls: 0 for no effect and ±100 for the full control effect; nearly all actives have a fitted effect of over 70% in size
* hit, by the source's call; i = inactive; u = inconclusive; x = not tested or not shown; [ ] = remark or other dose. A selection: hits, their analogues and other compounds. The true share with any hit is near 10%. Unless noted, calls come from the whole dose curve; as a rule, active = well fitted curve in the direction sought with a large enough effect; inconclusive = small, poorly fitted or top-dose-only effect, or another doubt; inactive = no such curve, though single readings can be large; an effect the other way counts as inactive or inconclusive. Potency is the fitted concentration of half-maximal effect.

SMILES	GPT2 inhibitor	HEK293 tox	FLuc inh-1	3T3 cytotox	hNpr1 antagonist	FLuc SDR no ATP	FLuc SDR ATP	FLuc inh-2
CC(=O)Nc1cccc(-c2cccc(CCOc3cnc4c(ccn4CC(=O)O)c3)c2)c1	x	x	x	x	x	u	u	16µM*
COc1cc(OC)cc(C(=O)N2CCC(Cc3nc(-c4cnccn4)no3)CC2)c1	4%	15%	i	-21%	9%	x	x	x
COc1ccc2[nH]c3c(c2c1)CCNC31CCN(S(=O)(=O)c2c(C)nn(C)c2C)CC1	i	u	i	u	5%	x	x	x
CSc1ccc(NC(=O)c2ccc3c(c2)N(C)C2CCCN2C3=O)cc1 (centres undefined)	i	u	14µM*	-18%	-10%	9%	u	u
O=C(Nc1ccc(F)c(F)c1)C1CCN(C(=O)c2ncn3c2COC(c2ccc(F)cc2)C3)CC1 (centres undefined)	-6%	u	14µM*	-9%	-14%	12%	u	u
Cc1ccc(C2Cn3nnc(C(=O)N4CCC(C(=O)NCCN5CCCC5)CC4)c3CO2)cc1 (centres undefined)	2%	-7%	13µM*	i	0%	13%	u	u
Cc1cccc(NC(=O)c2ccc(-c3ccccc3)s2)c1	x	x	x	x	x	25%	17%	2.8µM*
c1ccc(CCCc2noc(-c3ccc(NCc4ccccn4)nc3)n2)cc1	5%[11.5 µM]	u	13µM*	-18%	u	10%	8%	-10%
O=C(O)C1CCc2nc(N3CCN(C(=O)C4CCC4)CC3)sc2C1 (centres undefined)	i	-1%	6.3µM*	u	-1%	13%	u	8.8µM*
O=C(NC1CCCCC1)c1nc2cccnc2n(Cc2ccccc2)c1=O	2%	u	x	u	x	x	x	x
CC(C)n1cnnc1CN(C)c1nc(N)nc2nc[nH]c12	-7%	-7%	i	1%	2%	15%	8%	-3%
COc1ccc(CN2C(=O)CO[C@H]3CN(C(=O)COc4ccccc4)C[C@H]32)cc1	5%[88.5 µM]	4%[172 µM]	i	i	3%[70.6 µM]	x	x	x
Cc1cc(C)nc(CNC(=O)c2ccc3nc(-c4ccc(F)cc4)cn3c2)n1	i	1%	i	5%	-1%	x	x	x
O=C(Nc1ccc(-c2nc3ccccc3s2)c(O)c1)c1ccccc1	x	x	x	x	x	14%	11%	-2%
FC(F)(F)CN1C2CCC1CN(c1ccc(-c3ccccc3)nn1)C2	-6%	u	x	u	x	x	x	x
O=C(NC1CCCN(c2cc(-c3ccc(Cl)cc3)[nH]n2)C1)c1ccc2ncccc2c1 (centres undefined)	-17%	u	1.8µM*	u	u	10%	8%	5µM*
CN(C)C(=O)N1CCC(C(=O)N2CCC(c3nc4ncccc4[nH]3)CC2)C1 (centres undefined)	-4%	-2%	x	i	x	x	x	x
COc1ccc(-c2noc(Nc3ccc(OC)c(OC)c3)n2)cc1	i	28µM*	7.9µM*	u	-14%	19%	12%	u
Cc1cccc(NC(=O)N2CCc3c(C(=O)NC(C)(C)C)cccc32)c1	-13%	u	7.1µM*	-14%	-12%	u	u	8.8µM*
O=C(c1ccccc1C(F)(F)F)N1CCOc2c(cc(-c3nc4ccccc4s3)cc2OC2CCOC2)C1 (centres undefined)	x	x	x	x	x	12%	8%	3%
CCN1c2cc(C(=O)Nc3ccc(Br)c(C)c3)ccc2C(=O)N2CCCCC21 (centres undefined)	i	u	i	u	-1%	x	x	x
COc1cccc(CCC(=O)Nc2cccc(-c3nnc4n3CCCC4)c2)c1	u	u	i	-24%	-20%	x	x	x
CCOc1ccc(-c2cc(CCCC(=O)NCCc3ccc(SC)cc3)no2)cc1	x	x	x	x	x	15%	u	3.1µM*
O=C(Nc1n[nH]c2cc(-c3ccccc3)ccc12)C1CC1	x	x	x	x	x	18%	11%	u
CC(=O)N1CCNc2cc(Nc3cccc(N(C)C)c3)ncc2C1	-13%[88.5 µM]	u	2.8µM*	u	-1%[70.6 µM]	31%[49.3 µM]	u	16µM*
Cc1ccccc1CCNC(=O)c1ccc2c(c1)nc1n2CCCCC1	x	x	x	x	x	2.8µM*	u	0.88µM*
CCC(=O)N1CCC(Oc2ccc(C(N)=O)cn2)C1 (centres undefined)	i	-2%	i	4%	13%	x	x	x
CSc1cccc(NC(=O)c2ccc3c(c2)N(C)C2CCCN2C3=O)c1 (centres undefined)	4%	u	14µM*	-27%	-1%	13%	u	u
